Experimental data reported in PubChem BioAssay (EPA / NIEHS).
Inconclusive results are not listed. Active and inactive are the calls of the source. How the source made its calls: active means hit-call score of the fitted dose curve at least 0.9, where 1 is the maximum; inconclusive means response in the unintended direction; inactive means score below 0.9.

These compounds were tested against Nucleoli Translocation, AR (gene 367) (UniProt P10275) (assay: UPITT_HCI_U2OS_AR_TIF2_Nucleoli_Agonist: University of Pittsburgh U2OS Androgen Receptor-Transcriptional Intermediary Factor 2 (AR-TIF2) Agonism High Content Imaging Assay for Nucleoli Translocation (AID 2283998)).
Chain of Nucleoli Translocation, AR (gene 367) (P10275 whole entry, looked up, the tested form may be a part): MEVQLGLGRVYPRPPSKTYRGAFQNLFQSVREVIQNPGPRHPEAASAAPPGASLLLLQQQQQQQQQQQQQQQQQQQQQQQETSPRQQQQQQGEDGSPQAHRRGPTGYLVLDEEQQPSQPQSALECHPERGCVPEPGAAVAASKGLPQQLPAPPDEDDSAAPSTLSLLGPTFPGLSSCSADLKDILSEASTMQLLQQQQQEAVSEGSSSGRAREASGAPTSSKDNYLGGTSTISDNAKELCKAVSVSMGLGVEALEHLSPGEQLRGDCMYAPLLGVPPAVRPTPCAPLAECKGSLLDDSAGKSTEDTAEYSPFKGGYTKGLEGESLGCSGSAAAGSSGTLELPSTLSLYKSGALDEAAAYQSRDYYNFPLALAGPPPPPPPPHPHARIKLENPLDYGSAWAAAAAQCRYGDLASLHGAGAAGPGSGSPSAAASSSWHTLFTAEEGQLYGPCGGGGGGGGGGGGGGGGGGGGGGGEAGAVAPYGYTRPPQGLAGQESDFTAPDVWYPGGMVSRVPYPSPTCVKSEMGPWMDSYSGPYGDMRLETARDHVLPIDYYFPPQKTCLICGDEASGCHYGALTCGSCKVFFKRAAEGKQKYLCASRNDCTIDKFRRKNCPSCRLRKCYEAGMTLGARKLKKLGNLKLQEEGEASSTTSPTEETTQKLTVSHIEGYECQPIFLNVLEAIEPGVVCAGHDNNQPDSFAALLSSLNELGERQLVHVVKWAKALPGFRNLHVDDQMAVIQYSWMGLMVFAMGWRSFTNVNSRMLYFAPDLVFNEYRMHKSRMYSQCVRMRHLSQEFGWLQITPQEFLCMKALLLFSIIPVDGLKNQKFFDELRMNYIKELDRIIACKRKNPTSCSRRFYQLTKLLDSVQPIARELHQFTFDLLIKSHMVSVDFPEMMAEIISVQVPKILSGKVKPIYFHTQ
Excerpt: UPITT_AR_TIF2_PPIB is a cell-based, high-content imaging assay that uses U2OS, a human osteosarcoma cell line, expressing a human androgen receptor fused to red fluorescent protein and the coactivator TIF2 fused to green fluorescent protein. UPITT_HCI_U2OS_AR_TIF2_Nucleoli_Agonist is one of four assay components measured from the UPITT_AR_TIF2_PPIB assay. It is designed to make measurements of red fluorescence localized in the nucleolar region of the cell nucleus as detected with high-content fluorescent imaging.Data from the assay component UPITT_HCI_U2OS_AR_TIF2_Nucleoli_Agonist was analyzed into 1 assay endpoint. This assay endpoint, UPITT_HCI_U2OS_AR_TIF2_Nucleoli_Agonist, was analyzed in the positive analysis fitting direction relative to DMSO as the baseline of activity. Using a type of binding reporter, measures of receptor for gain-of-signal activity can be used to understand the binding at the pathway-level as it relates to the gene AR.
Daughter plates containing 2 uL of 10 mM compounds in DMSO were prepared and replicated from the 384-well Library of Pharmacologically Active Compounds (LOPAC) master plates using the Bravo outfitted with a 384-well transfer head. Aluminum adhesive plate seals were applied with an Abgene Seal-IT 100 (Rochester, NY) plate sealer, and the plates were stored at -20 C in a Matrical MatriMinistore (Spokane, WA) automated compound storage and retrieval system. For screening, LOPAC daughter plates were withdrawn from -20C storage, thawed to ambient temperature, centrifuged 1-2 min at 50 g, and the plate seals were removed before the transfer of 98 uL of serum-free tissue culture medium (SFM) into wells using the BioTek Microflo liquid handler (BioTek, Winooski, VT) to generate a 200 uM intermediate stock concentration of library compounds (2.0% DMSO). The diluted compounds were mixed by repeated aspiration and dispensation using a 384-well P30 dispensing head on the Evolution P3 (EP3) liquid handling platform (PerkinElmer, Waltham, MA) and then 5 uL of diluted compounds was transferred to the wells of assay plates. In the LOPAC screen, compounds were individually tested at a final concentration of 20 uM (0.2% DMSO). After the diluted compounds had been transferred from the daughter plates to the primary HCS assay plates, aluminum adhesive plate seals were applied and the diluted daughter plates were stored frozen at -20C. To confirm active compounds identified in the primary screen, we withdrew the LOPAC daughter plates containing the 200 uM intermediate concentration of library compounds (2.0% DMSO) from -20C storage, thawed them to ambient temperature, centrifuged them for 1-2 min at 50 g, and removed the plate seals. A work list was generated to direct the Multiprobe Janus liquid handling platform (PerkinElmer) to cherry pick 75 uL from the wells of the diluted daughter plates that were flagged active in the primary screen and to reformat these into a 384-well plate hit confirmation daughter plate. Five microliters of primary HCS active compounds was then transferred into triplicate wells of assay plates using a 384-well P30 dispensing head on the Evolution P3 (EP3) liquid handling platform (PerkinElmer). […] Daughter plates containing 2 uL of the serially diluted compounds in DMSO were prepared and replicated from the 384-well serial dilution master plates using the Bravo outfitted with a 384-well transfer head. Aluminum adhesive plate seals were applied and plates were stored at -20C. For testing in the bioassays, daughter plates were withdrawn from -20C storage, thawed to ambient temperature, centrifuged for 1-2 min at 50 g, and the plate seals were removed before the transfer of 38 uL of SFM into wells using the BioTek Microflo liquid handler (BioTek) to generate an intermediate stock concentration of library compounds ranging from 1.95 to 500 uM (5.0% DMSO). […]

| SMILES | outcome | AC50 |
| --- | --- | --- |
| CC(C)=CCCC(C)CCO (configuration not stated) | inactive |  |
| CCNc1ccccc1 | inactive |  |
| CCCCC(CC)COC(=O)c1ccc(C(=O)OCC(CC)CCCC)cc1 (configuration not stated) | inactive |  |
| CCCCCCc1ccc(O)cc1O |  | 14.2 µM (active) |
| O=C(O)c1cccc(N(Cc2cccnc2)c2ccc(OC(F)F)c(OC(F)F)c2)c1 | inactive |  |
| Cc1ccc(O)cc1 | inactive |  |
| Oc1ccc2c(c1)-c1ccccc1C2 |  | 76.6 µM (active) |
| C1N2CN3CN1CN(C2)C3 | inactive |  |
| Cc1ccc(N)cc1O | inactive |  |
| CC1(C)C(=O)N(Br)C(=O)N1Br | inactive |  |
| CCCN(C1CCN(C(=O)C2CCNCC2)CC1)[C@@H]1CCc2ccc(OC)cc2C1 | inactive |  |
| Fc1ccccc1[C@@H](F)COC1CCC(Nc2ncnc3[nH]ncc23)CC1 (some centres not stated) | inactive |  |
